The whole screen tested about 94,000 compounds, of which about 6,200 (6.6%) were called active. Entries that show only a call come without a potency. Not shown: some 31% with an inconclusive outcome. The sample holds actives, similar compounds and a random draw of the others, so the mix is not that of the screen. Calls come from the whole dose curve; as a rule, active = well fitted inhibition curve with a large enough effect; inconclusive = small, poorly fitted or top-dose-only effect; inactive = flat fitted curve, though single readings scatter.
Potency is the fitted concentration of half-maximal effect.

The assay can be described thus: Cytotoxic Profiling in HEK 293 Cell Line of Diverse Libraries Using Quantitative High-Throughput Screening. Note: nearly all actives have a fitted effect of over 60% in size. The note with it: HEK 293 viability, ATP luminescence (CellTiter-Glo), 48-72 h; series mostly up to 115 µM. The essentials:
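HEK 293 cells seeded at 250 cells/well were exposed to compound for 48 or 72 hr at 37 degree Celsius. Viability taken as ATP content by CellTiter-Glo luminescence.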
On to `Clc1ccc(-c2nnc3n2CCN(Cc2cccnc2)C3)cc1`, for which the Potency result is “inactive”.
To `COc1ccc(C(=O)N2CCN(Cc3ccccc3-c3ccc(C)c(Cl)c3)CC2)cc1` belongs “inactive”.
On to `COc1ccccc1CN1CCc2nc(C3CC3)nc(-c3ccc(O)cc3)c2CC1`, for which the Potency was 44.7 µM (active).
To `O=C(c1ccncc1)N1CCN(c2ccc(Cl)nn2)C(=O)C1` belongs “inactive”; to `CCCN1CCN(C(=O)C2CCCN(c3cnn(Cc4ccccc4)c(=O)c3)C2)CC1` (configuration not stated), “inactive”.
In the case of `CCCc1noc(-c2ccn3c(CNC(=O)c4ccc(N(C)C)cc4)nnc3c2)n1` it was “inactive”; in that of `Cn1cccc1C(=O)N[C@H]1C[C@@H](C(=O)O)N(C(=O)CSCC(=O)N2C[C@@H](NC(=O)c3cccn3C)C[C@H]2C(=O)O)C1`, “inactive”; in that of `COc1cccc(-c2ccnc3nc(Cc4cc(F)cc(F)c4)nn23)c1`, 39.8 µM (active).
For the compound `Cc1nsc(NC(=O)N2CCC(C(=O)N3CCCC3)CC2)n1`, the Potency entry was “inactive”.
In the case of `Cc1cc2cccc(-c3nc(C4CCOC4)nn3CC(=O)O)c2o1` (configuration not stated) it was “inactive”.
In the case of `FC(F)(F)c1ccc(CN2CCn3c(nnc3-c3ccccc3)C2)cc1` it was 89.1 µM (active); in that of `COc1ccccc1-n1c(=O)c(C(=O)N2CCN(Cc3ccccc3)CC2)nc2cccnc21`, “inactive”.
To `O=C(N[C@H]1CCN2C(=O)c3ccccc3NC(=O)[C@H]12)c1cccs1` belongs “inactive”; to `Cc1noc(C)c1S(=O)(=O)N1CCCC(c2nn[nH]n2)C1` (configuration not stated), “inactive”.
For the compound `COC1CCC(C(=O)N2CCC3(CC2)OC(=O)N(Cc2ccccc2)C3(C)c2ccccc2)CC1` (configuration not stated), the Potency result was “inactive”.
In the case of `COc1cccc(NC(=O)c2cnc3n[nH]c(-c4ccc(OC)cc4C)c3n2)c1` it was 100 µM (active); in that of `COc1ccc(Nc2ccnc(N3CCCC(C(=O)NCc4ccc(C(F)(F)F)cc4)C3)n2)cc1` (configuration not stated), 20 µM (active).
In the case of `COc1ccccc1-c1ccc(CN2CCC(NC(=O)c3ccc(Cl)nc3)C2)cc1` (configuration not stated) it was 50.1 µM (active); in that of `CC(C)C(=O)Nc1ccc(C2(C(=O)NCCN3CCCCC3)CCCCC2)cc1`, “inactive”; in that of `COc1ccc(C(=O)Nc2cc(-c3ccccn3)nn2-c2ccccc2)cc1`, “inactive”.
Turning to `CN1CCCCCCN(S(=O)(=O)N(C)C)CCC1=O`, the Potency entry was “inactive”.
Turning to `Cn1cnc(S(=O)(=O)N2CCOCCNC(=O)[C@@H]3CCC[C@@H]32)c1`, the Potency result is “inactive”.
To `CC[C@H]1CN(S(C)(=O)=O)CC[C@H]1CC(=O)NCc1cccc2ccccc12` belongs “inactive”.
On to `CCCNC(=O)CCC1CCN(C(=O)c2ccc(C)cc2)CC1`, for which the Potency entry was “inactive”.
In the case of `COCC(=O)N(C1CCOCC1)C1CCN(C(=O)c2cccc(OC)c2)CC1`, the Potency result was “inactive”.
To `COc1ccc(-c2noc(-c3cccn3CC(=O)Nc3ccccc3)n2)cc1F` belongs “inactive”; to `CNC(=O)C1CCCCN1Cc1ccc(-c2cccs2)cc1` (configuration not stated), 28.2 µM (active); to `CS(=O)(=O)c1ccc(N2CCN(C(=O)[C@H]3CC[C@@H](N)C3)CC2)c(F)c1`, “inactive”.
To `CCOc1ccccc1CN1CCCOCCNC(=O)CC1` belongs “inactive”.
In the case of `COC1C(=O)N(c2cccc(F)c2)C12CCN(C(=O)C1(c3ccccc3)CC1)CC2` (configuration not stated) it was 44.7 µM (active); in that of `CN1CCCN(c2ccc(C(=O)N3CCC(N4CCOCC4)CC3)cn2)CC1`, “inactive”.
Consider `CCCS(=O)(=O)N1Cc2c(ncn2Cc2ccc(Cl)cc2)C[C@H]1C(=O)OC`, for which the Potency entry was “inactive”.
Regarding `CCCN(CC1CCOC1)S(=O)(=O)c1ccc(C(F)(F)F)cc1` (configuration not stated), the Potency entry was “inactive”.
To `CN(Cc1ccccc1)Cc1cc(CC2(NCc3ccc(CO)o3)COC2)no1` belongs “inactive”; to `COCCC(=O)N1CCC2(CCC2NC(=O)COC)CC1` (configuration not stated), “inactive”; to `NS(=O)(=O)c1ccc(F)c(C(=O)N[C@@H]2c3ccccc3C[C@@H]2O)c1`, “inactive”.
To `CNc1nc(C(=O)NCc2ccc3[nH]c(-c4ccc(F)cc4)c(C)c3c2)cs1` belongs 39.8 µM (active).

For the origin of these results see PubChem BioAssay AID1345083 (National Center for Advancing Translational Sciences (NCATS), 2018).
